Source: PubChem BioAssay
Active and inactive are the calls of the source.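 Rule for the calls, unless noted: active = inhibition at or above 50% at 10 µM; inactive = inhibition below 50%.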

How the values were obtained:
[1] = inhibitors of TNFa-induced NFkB p65 translocation, primary screen, imaging, HUVEC, MLSMR starter and 10KST1 sets (AID 438;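 active = inhibition above 20% together with a positive visual image hit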;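 note: compound added about 3h40 before a 20 min TNFalpha stimulation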;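 for inhibition: signal is the nuclear over cytoplasmic p65 intensity ratio per well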); details: HUVEC TNFa-induced p65 nuclear translocation; cell count: measured here: nuclei count (cytotoxicity indicator), at 2.08 µM; inhibition: at 2 µM, stronger effect = higher value, 0% TNFa-plus-vehicle, 100% no-TNFa wells
[2] = reduction of polyQ htt aggregates in cells – imaging, exon1htt(103Q)mCFP cells, high-content imaging, primary screen (AID 483;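 active = visual image review flags a hit and inhibition of aggregation exceeds 20%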;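 note: compound exposure lasted 3 days before fixation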;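 for nuclei count: percent of the per-plate median nuclei count of sample wells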); details: exon1htt(103Q)mCFP cell line, aggregate imaging, at 2 µM; inhibition of aggregation: stronger effect = higher value; nuclei count: measured here: cell count, toxicity
[3] = endothelial E-selectin expression blockers – imaging, HUVEC, immunofluorescence, MLSMR starter and 10KST1 sets, primary screen (AID 487;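 active = visually confirmed hit in the image check and inhibition above 20%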;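 for inhibition: signal is fraction of cell area covered by stained E-selectin grains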;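 for nuclei count: 100% = median nuclei count of all wells on the same plate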); details: HUVEC TNFalpha-induced E-selectin immunofluorescence imaging, at 2 µM; inhibition: stronger effect = higher value; nuclei count: measured here: cell number, toxicity
[4] = molecular target: Voltage-gated potassium channel subunit beta-2 (Rattus norvegicus) (UniProt P62483); assay: inhibitors of rat Kvbeta2 reductase activity – biochemical, NADPH fluorescence, primary screen (AID 622;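 active = fluorescence slope higher than the sample average by over 3 SD, cut at about -0.22 in these data, passing the limit was not always enough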;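 note: slope of raw intensity against log time taken from 70 to 1610 s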); details: recombinant KvBeta, 4-cyanobenzaldehyde reduction, at 10 µM, stronger effect = higher value
Voltage-gated potassium channel subunit beta-2 (Rattus norvegicus), sequence (P62483 whole entry, looked up): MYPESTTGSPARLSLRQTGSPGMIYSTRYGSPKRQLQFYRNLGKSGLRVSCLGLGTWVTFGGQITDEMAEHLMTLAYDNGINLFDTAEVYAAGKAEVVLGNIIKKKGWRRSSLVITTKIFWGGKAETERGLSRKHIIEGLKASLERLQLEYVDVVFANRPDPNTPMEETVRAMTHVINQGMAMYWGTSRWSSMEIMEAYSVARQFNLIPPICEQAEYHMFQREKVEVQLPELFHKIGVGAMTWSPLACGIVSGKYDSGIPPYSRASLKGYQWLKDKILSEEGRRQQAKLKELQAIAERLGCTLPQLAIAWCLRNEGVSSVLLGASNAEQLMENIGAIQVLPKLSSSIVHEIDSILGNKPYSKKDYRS

[5] = molecular target: Voltage-gated potassium channel subunit beta-2 (Rattus norvegicus) (UniProt P62483); assay: enhancers of rat Kvbeta2 NADPH turnover – biochemical, NADPH fluorescence, primary screen (AID 623;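 active = NADPH fluorescence slope more negative than the mean of all samples by about 3 SD, 99.7% confidence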;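 note: fluorescence intensity change per second fitted from 20 to 320 s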); details: Recombinant KvBeta, NADPH fluorescence decrease slope, 10 min; at 10 µM; stronger effect = lower value
[6] = molecular target: Alpha-2C adrenergic receptor (Homo sapiens) (UniProt P18825); assay: compounds altering alpha2C-coupled GIRK flux – cell-based, HEK293 alpha2C/GIRK1/2, thallium flux, primary screen (AID 624;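 active = fluorescence slope after compound addition differing from the mean of all screened samples at 99.7% confidence, in either direction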;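 note: slope of fluorescence ratio to pre-addition baseline per second over 15 to 24 s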); details: thallium flux BTC fluorescence, at 10 µM, actives lie on both sides
Alpha-2C adrenergic receptor (Homo sapiens), sequence (P18825 whole entry, looked up): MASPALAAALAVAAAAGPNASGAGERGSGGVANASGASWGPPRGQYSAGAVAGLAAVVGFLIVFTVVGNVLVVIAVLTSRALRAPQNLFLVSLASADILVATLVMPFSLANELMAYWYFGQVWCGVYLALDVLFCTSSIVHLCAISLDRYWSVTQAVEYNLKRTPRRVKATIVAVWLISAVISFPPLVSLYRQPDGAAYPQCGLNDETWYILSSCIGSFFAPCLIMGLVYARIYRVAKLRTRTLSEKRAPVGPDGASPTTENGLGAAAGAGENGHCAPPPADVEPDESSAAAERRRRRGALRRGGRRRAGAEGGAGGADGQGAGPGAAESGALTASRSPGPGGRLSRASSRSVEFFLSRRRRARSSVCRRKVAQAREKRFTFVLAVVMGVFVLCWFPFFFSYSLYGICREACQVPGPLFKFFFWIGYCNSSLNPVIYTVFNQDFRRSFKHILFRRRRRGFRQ

[7] = blockers of RIG-like receptor reporter activation – cell-based, Sendai virus stimulus, luciferase, 10K MLSCN set, TLR/RLR signaling modifier project, primary screen (AID 602276); details: HEK293 RL24 IRF3 luciferase reporter, at 10 µM, stronger effect = higher value;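 note: firefly luciferase from ISG56 promoter only with Renilla not read in this screen; 0% = Sendai virus plus DMSO and 100% = medium plus DMSO without virus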
[8] = TLR3 IRF3 reporter activation blockers – cell-based, poly I:C stimulus, luciferase, 10K MLSCN set, primary screen (AID 602277;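 active = inhibition of the reporter signal at or above 50%; inactive = inhibition below 50%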); details: HEK293-TLR3 RL24 IRF3 luciferase reporter, at 10 µM, stronger effect = higher value

Row | SMILES | cell count [1] | inhibition [1] | inhibition of aggregation [2] | nuclei count [2] | inhibition [3] | nuclei count [3] | fluorescence slope [4] | NADPH fluorescence slope [5] | slope [6] | inhibition [7] | inhibition [8]
1 | CCOC(=O)Nc1c(O)ccc2oc(C)c(-c3ccccc3)c12 | 271 | -6.4% (inactive) | -22% (inactive) | 104% | -63.2% (inactive) | 106% | -0.5 (inactive) | -0.000121 (inactive) | 0.0037 (inactive) | 18.3% (inactive) | 28.6% (inactive)
2 | Cc1cc(NC(=O)c2cc3ccccc3o2)cc(C)c1OCC(=O)N1CCOCC1 | 388 | 7.3% (inactive) | -7% (inactive) | 121% | -11.8% (inactive) | 115% | -0.526 (inactive) | -4.4e-05 (inactive) | 0.00621 (inactive) | -1.27% (inactive) | -52% (inactive)
3 | CCOC(=O)CSc1nnc(-c2ccc(Cl)cc2Cl)o1 | 376 | 1.9% (inactive) | -9.2% (inactive) | 93.8% | -57.5% (inactive) | 116% | -0.405 (inactive) | -2.6e-05 (inactive) | 0.00557 (inactive) | 4.99% (inactive) | 2.18% (inactive)
4 | COc1ccc(-n2c(Cc3cccn3C)nnc2SCC(=O)Nc2cccc(C)c2C)cc1 | 816 | 4.6% (inactive) | 4.2% (inactive) | 105% | -26.4% (inactive) | 110% | -0.596 (inactive) | -4.5e-06 (inactive) | 0.00595 (inactive) | 0.797% (inactive) | 27.3% (inactive)
5 | O=C(Nc1ncc(Cc2ccccc2)s1)C1CCCO1 (stereo not drawn) | 455 | -3.3% (inactive) | 11% (inactive) | 109% | -1.5% (inactive) | 96.3% | -0.563 (inactive) | -1.3e-05 (inactive) | 0.00728 (inactive) | -58.5% (inactive) | -150% (inactive)
6 | Cc1ccnc(NC(=O)C2CCC(CNc3c(N4CCCC4)c(=O)c3=O)CC2)c1 (stereo not drawn) | 544 | 4.4% (inactive) | -2.5% (inactive) | 113% | -31.3% (inactive) | 98.8% | -0.598 (inactive) | -2.9e-05 (inactive) | 0.00671 (inactive) | 4.3% (inactive) | 18.4% (inactive)
7 | Cc1ccc(C)c(N(CC(=O)NCc2ccco2)C(=O)CCC(=O)Nc2ccccn2)c1 | 423 | 5.1% (inactive) | -7.8% (inactive) | 114% | -41% (inactive) | 105% | -0.608 (inactive) | -1.8e-05 (inactive) | 0.00608 (inactive) | 15.1% (inactive) | 30.2% (inactive)
8 | CCOC(=O)C1CCN(Cc2c(O)ccc3ccccc23)CC1 | 596 | -3% (inactive) | 3.7% (inactive) | 109% | -41.8% (inactive) | 124% | -0.5 (inactive) | -7.8e-05 (inactive) | 0.00484 (inactive) | 25.4% (inactive) | 33.8% (inactive)
9 | COCCn1nnnc1C(C(C)C)N1CCN(C(=O)c2ccco2)CC1 (stereo not drawn) | 314 | 1.6% (inactive) | 10% (inactive) | 85.2% | -23.9% (inactive) | 121% | -0.511 (inactive) | 4.3e-05 (inactive) | 0.00753 (inactive) | -9.3% (inactive) | -17.2% (inactive)
10 | COc1ccc(OC)c(NC(=O)CCNS(=O)(=O)c2cccs2)c1 | 662 | 7.1% (inactive) | 5.1% (inactive) | 81.4% | -74.4% (inactive) | 91.1% | -0.533 (inactive) | 3.3e-05 (inactive) | 0.00666 (inactive) | 14.1% (inactive) | 24.2% (inactive)
11 | COC(=O)C1=C(C)Nc2nnnn2C1c1cccs1 (stereo not drawn) | 536 | -8.8% (inactive) | -0.9% (inactive) | 107% | -19.9% (inactive) | 62.5% | -0.599 (inactive) | -6.8e-05 (inactive) | 0.0058 (inactive) | 4.45% (inactive) | 20.5% (inactive)
12 | COc1ccc(N2CCN(c3ccc(N)cc3C#N)CC2)cc1 | 744 | -6.6% (inactive) | 28.1% (inactive) | 102% | -65.8% (inactive) | 104% | -0.593 (inactive) | -2.3e-05 (inactive) | 0.00782 (inactive) | 3.39% (inactive) | 21.5% (inactive)
13 | Cc1cc(C)cc(NC(=O)CSc2nnc(Cc3cccn3C)n2-c2ccc(F)cc2)c1 | 479 | 4% (inactive) | 36.9% (inactive) | 12.9% | 39.4% (inactive) | 96.5% | -0.519 (inactive) | -2e-05 (inactive) | 0.00611 (inactive) | 13.7% (inactive) | 25.8% (inactive)
14 | CC1CCC(C(=O)NC(C(=O)NCCN2CCC(C)CC2)C(C)C)CC1 (stereo not drawn) | 256 | -3.9% (inactive) | -5.5% (inactive) | 71.9% | -24.9% (inactive) | 101% | -0.495 (inactive) | 8.5e-05 (inactive) | 0.00683 (inactive) | 19.4% (inactive) | 25.4% (inactive)
15 | COCCn1nnnc1CN(CCCN1CCOCC1)Cc1cc2c(C)ccc(C)c2[nH]c1=O | 612 | -8.8% (inactive) | -0.2% (inactive) | 112% | 19.5% (inactive) | 92.4% | -0.49 (inactive) | 3e-05 (inactive) | 0.00345 (inactive) | -10.5% (inactive) | 15.5% (inactive)
16 | CN(c1ccccc1)S(=O)(=O)c1ccc(C(=O)OCC(=O)N2CCOCC2)cc1 | 420 | -5.7% (inactive) | 8.2% (inactive) | 92.9% | 0.3% (inactive) | 105% | -0.583 (inactive) | -6.4e-05 (inactive) | 0.00565 (inactive) | 11.4% (inactive) | 22% (inactive)
17 | CCCCCCn1c(SCC(=O)OC)nc2c1c(=O)[nH]c(=O)n2C | 502 | -5.9% (inactive) | 25.4% (inactive) | 71.7% | 5% (inactive) | 91.4% | -0.42 (inactive) | -5.2e-05 (inactive) | 0.00477 (inactive) | 9.4% (inactive) | 31.6% (inactive)
18 | CN(C)S(=O)(=O)c1ccc(C(=O)NCc2cccs2)cc1 | 436 | 4.7% (inactive) | 6.5% (inactive) | 105% | 15.4% (inactive) | 125% | -0.611 (inactive) | -2.1e-05 (inactive) | 0.00652 (inactive) | 3.68% (inactive) | 3.16% (inactive)
19 | COC(=O)c1cc2oc(C)cc2n1CC(=O)Nc1ccc(C)c(C)c1 | 386 | 9.1% (inactive) | 6.1% (inactive) | 103% | -84.5% (inactive) | 115% | -0.337 (inactive) | -1.2e-05 (inactive) | 0.00552 (inactive) | -0.339% (inactive) | 4.84% (inactive)
20 | O=C(COc1ccccc1Cl)NCCCN1CCOCC1 | 458 | 5.4% (inactive) | 0% (inactive) | 117% | -11.3% (inactive) | 126% | -0.509 (inactive) | -5.8e-05 (inactive) | 0.00528 (inactive) | 10.2% (inactive) | 18.2% (inactive)
21 | CC(C)NC(=O)c1ccc2c(c1)nnn2C | 836 | 8.2% (inactive) | 4.8% (inactive) | 104% | -59.5% (inactive) | 116% | -0.471 (inactive) | 2.3e-05 (inactive) | 0.0055 (inactive) | -4.12% (inactive) | 11.6% (inactive)
22 | O=C1CCCC2=C1C1(CCCC1)N=C(Nc1nc3ccccc3s1)N2 | 687 | -4.4% (inactive) | -42.8% (inactive) | 139% | -39.4% (inactive) | 117% | -0.257 (inactive) | -9.3e-06 (inactive) | 0.00377 (inactive) | 10.1% (inactive) | 2.82% (inactive)
23 | CCOC(=O)c1c(C)[nH]c(C)c1C(=O)COc1ccc(NC(=O)c2ccco2)cc1 | 426 | -10.7% (inactive) | 8.3% (inactive) | 102% | -423% (inactive) | 144% | -0.646 (inactive) | 1.7e-05 (inactive) | 0.00505 (inactive) | 14.6% (inactive) | 20.5% (inactive)
24 | CSc1ccc(Cn2nnc(C(=O)NCc3ccccc3)c2N)cc1 | 570 | -2.3% (inactive) | 17.3% (inactive) | 100% | -74.8% (inactive) | 134% | -0.478 (inactive) | -2e-05 (inactive) | 0.00597 (inactive) | 5.71% (inactive) | 12.9% (inactive)
25 | CC(C)OC(=O)CSc1nnc(-c2ccc(O)cc2)n1Cc1ccccc1 | 289 | -1% (inactive) | 12.9% (inactive) | 106% | -57.2% (inactive) | 105% | -0.415 (inactive) | -4.5e-05 (inactive) | 0.00549 (inactive) | 20.3% (inactive) | 16.8% (inactive)
26 | COc1cccc(C2=Nn3c(nnc3-c3ccccc3O)SC2)c1 | 436 | 3.4% (inactive) | 2.3% (inactive) | 99.4% | 25.3% (inactive) | 86.4% | -0.312 (inactive) | 2.8e-05 (inactive) | 0.00345 (inactive) | 6.36% (inactive) | 19.2% (inactive)
27 | COc1ccccc1-n1c(=O)[nH]c2c(C(N)=O)nc(CC(C)C)nc21 | 809 | -0.5% (inactive) | -23.3% (inactive) | 105% | 2.2% (inactive) | 117% | -0.58 (inactive) | -3e-05 (inactive) | 0.00821 (inactive) | 13% (inactive) | 32.3% (inactive)
28 | O=C(Nc1nonc1NC(=O)C1CCCCC1)C1CCCCC1 | 396 | 10.2% (inactive) | -7.6% (inactive) | 108% | -71.5% (inactive) | 127% | -0.473 (inactive) | 3.9e-06 (inactive) | 0.00459 (inactive) | 13.6% (inactive) | 22.8% (inactive)
